{"source": "paper PMC12136788", "binders": {"B1": {"name": "chr2:217001844:217001845:+_ENSG00000079246_ENST00000392132|hu_hu|hu_hu_hu_mus_False|98_108 (ssRNA)", "RNA": "GGGAGUUCUACAGUCCGACGAUCACCGACUUGAGGAUUAGCUCUUUUGUCAUAAGCAUAUCGGACGAUGGCGACCAUGUUUAACUCAUCCAAAGCAUGAACGAGAGAGGAAAGGGCAACAGCUGCCGCCUCAUCAUCCUUUGCCAACAGAGGAUUGAGCAUCA"}, "B2": {"name": "31404426_31405736_1086_CDS_ENSG00000196792_ENST00000355683|human|control|control (ssRNA)", "RNA": "GGGAGUUCUACAGUCCGACGAUCAGUCACUAAAAAAUCAAAUUCUUUCAGUGCUUCCUCAGUAUCAGGAUCGUCAGUUAGGUCAGCAGCUAAACCUUCAUUACCUAUUUUAUGUUUAUUCAUCCGAUGUUUGUCUUUUCCUUCCAACAGAGGAUUGAGCAUCA"}, "B3": {"name": "126502921_126503041_1455_ncRNA_ENSMUSG00000006728_ENSMUST00000140254|mouse|control|control (ssRNA)", "RNA": "GGGAGUUCUACAGUCCGACGAUCUGGUCGGCUUCAGAGUUUCCACAGAAGAGAGGCCUAAGGCAGAAAAAGACUCAAAGUAUGUGUUAUAUCAAAAAUAGGGGAGUGGGGGCUGGAGAGACGGCUCAGCAGAUAAGACUGCUCCAACAGAGGAUUGAGCAUCA"}, "B4": {"name": "chrX:132781199:132781200:+_ENSMUSG00000042712_ENSMUST00000048687|mus_hu|FALSE|FALSE (ssRNA)", "RNA": "GGGAGUUCUACAGUCCGACGAUCUGCUAAUAAAAAGCAAGCUAUAUGGUAUUGUUAAUAUCAGAUAAAAAUCAAGGUAAACUACAUUAAAUAGGGGUAAGGAUGGUUUCGAUUAACCUUCCAACGCAUCACUAUAAGUUUGUUCAACAGAGGAUUGAGCAUCA"}, "B5": {"name": "chrX:132781199:132781200:+_ENSMUSG00000042712_ENSMUST00000048687|mus_hu|motif|central (ssRNA)", "RNA": "B4 RNA with U82G, A83G"}, "B6": {"name": "chr15:90999404:90999405:+_ENSG00000140575_ENST00000268182|hu_hu|FALSE|FALSE (ssRNA)", "RNA": "GGGAGUUCUACAGUCCGACGAUCCUGCAGAGUCUUUUGGGCAUCACCUUCAUCCAGGGCUUCAUUAAUUAAACCAAUGGCUAAAAUCCUCUCAUGUUCCUCUUGCACCACCAGGUUCACAUGGUCCACGCAAGCUUGGAUAUCCAACAGAGGAUUGAGCAUCA"}, "B7": {"name": "chr7:34932688:34932689:-_ENSMUSG00000052997_ENSMUST00000102746|mus_mus|FALSE|FALSE (ssRNA)", "RNA": "GGGAGUUCUACAGUCCGACGAUCCAAGAGCUUCUUUCUUGGGUUUGGCUGCUUAUUCAAAAAAAUAGUUCUACACUGGUCUAUUUUUCCAGAUAAAAUCUUUAAUCCUUCCAACACUAUCAAGCCGGCGAUCACUGCAUUAGUCAACAGAGGAUUGAGCAUCA"}, "B8": {"name": "63494515_63562186_783_3pUTR_ENSMUSG00000025964_ENSMUST00000114107|mouse|control|control (ssRNA)", "RNA": "GGGAGUUCUACAGUCCGACGAUCUAGUGGAUCUCCACGUAGUCAGAAGAUAGCAAACCAUUGUUCAGUGUGAGGUCAAGAAUGAACUUGGAGCCGAAAGCUUCGAUCUGGAAGCUUGCCUGGGCCAGAUGCACAGCCUUAUUGCAACAGAGGAUUGAGCAUCA"}, "B9": {"name": "chr12:16048344:16048345:+_ENSG00000023734_ENST00000419869|hu_hu|hu_hu_hu_mus_True|68_98 (ssRNA)", "RNA": "GGGAGUUCUACAGUCCGACGAUCAGAUCGUCCAUAAGUUAUAACCAAAAUCUCUCCUUCAGGAAUAUAUUCCAUACUGCUAACAGACAUAUUAAAAUUCAGAGAUUUCACUUCUGUCAUUGUGGCAUGAUCCCAGAGCCGAACCAACAGAGGAUUGAGCAUCA"}, "B10": {"name": "chr3:176740097:176740098:-_ENSG00000177565_ENST00000430069|hu_mus|hu_hu_hu_mus_True|78_78 (ssRNA)", "RNA": "GGGAGUUCUACAGUCCGACGAUCUGUUUUGUAUACCACAAAAGGAGGCACUUUCAGUAUCUGUAAAAGGUGUUUAGUCCUAAAACAUACUCACCUAGAGGAUAACUCAGGAAAACAAUCUGUUACACUCUAAGACCUACUCCACAACAGAGGAUUGAGCAUCA"}, "B11": {"name": "chr3:9848215:9848216:+_ENSG00000241553_ENST00000287613|perfect_dup|FALSE|FALSE (ssRNA)", "RNA": "GGGAGUUCUACAGUCCGACGAUCCAAUAACGUAUAAUCACUGGGACCAGUCACAGCCACUGGAGGUGGAGGUUUAAAAAAAAAAAAAAAAAAAAAGACAAAAAGGUUACAGUAUCCUACAAGCACAGAGUUUAAGUUUCAAGACAACAGAGGAUUGAGCAUCA"}, "B12": {"name": "chr14:76904501:76904502:+_ENSMUSG00000022010_ENSMUST00000022587|mus_mus|FALSE|FALSE (ssRNA)", "RNA": "GGGAGUUCUACAGUCCGACGAUCUCCAUCGCCACUGGUCUACACCAUUGGGAUUUCAUGCAAUUGCAGCCAAAUUAAAAAAACAGCCCCGUGGAAAAAAAAGAGAGAGGGCGGGAGGGAGCAAGCUCCAGCAGCCUGGUUCAACAACAGAGGAUUGAGCAUCA"}, "B13": {"name": "chr3:9848215:9848216:+_ENSG00000241553_ENST00000287613|perfect_dup|FALSE|FALSE (ssRNA)", "RNA": "GGGAGUUCUACAGUCCGACGAUCAUCACUGGGGCCAGUCACAGCCACUGGAGCUGGAGGUUGGUUUUUUUGUUUGUUUAAAAAAAAAAAAAAAAAGACAAAAAGGUUACAGUCUUCUACAAGCACAGAGUUUAGGUUUCAAGACAACAGAGGAUUGAGCAUCA"}, "B14": {"name": "122244776_122244896_1956_3pUTR_ENSMUSG00000039735_ENSMUST00000162409|mouse|control|control (ssRNA)", "RNA": "GGGAGUUCUACAGUCCGACGAUCGAAAAAGCACACAUCCUUUACACACACUUAGGCAGGACAGAAAGCAAAAGGCAUCGAUUAAGCUUCCACACCAGCAUCACUUGAACAGUAAGGCGUCAAAGAGUUUCUGGUGGCAGUAUUCAACAGAGGAUUGAGCAUCA"}}, "note": "Changes are numbered by the printed parent chain. Whole data set: some 24,000 sequences, median “enrichment r” near 0.99, cut for the highest 2% near 3.7. Shown is part of a subset that was picked to be rich in the highest values."}
{"target": "T1, UNK ZnF1-3 (human, UniProt Q9C0B0 31-174)", "T1 sequence": "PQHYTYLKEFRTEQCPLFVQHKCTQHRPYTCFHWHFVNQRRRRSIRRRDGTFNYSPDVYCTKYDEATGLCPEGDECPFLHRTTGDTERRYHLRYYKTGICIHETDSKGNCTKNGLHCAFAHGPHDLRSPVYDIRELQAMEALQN", "experiment": "nsRBNS (natural sequence RNA bind-n-seq); RBNS binding buffer (assumed for nsRBNS): 25 mM Tris pH 7.5, 150 mM KCl, 3 mM MgCl2, 0.01% Triton X-100, 500 ug/ml BSA, 20 U/ml SUPERase-In, 4 C; UNK is unkempt and MSI1 is Musashi-1; names of the RNAs are library labels; protein concentration not given here; high values mean tight binding", "units": {"binding signal": "enrichment R"}}
{"binder": "B1", "binding signal": 2.19}
{"binder": "B2", "binding signal": 0.927}
{"binder": "B3", "binding signal": 3.33}
{"binder": "B4", "binding signal": 5.13}
{"binder": "B5", "binding signal": 5.74}
{"binder": "B6", "binding signal": 1.38}
{"binder": "B7", "binding signal": 1.12}
{"binder": "B8", "binding signal": 1.25}
{"binder": "B9", "binding signal": 1.19}
{"binder": "B10", "binding signal": 0.869}
{"binder": "B11", "binding signal": 9.16}
{"binder": "B12", "binding signal": 2.68}
{"binder": "B13", "binding signal": 9.16}
{"binder": "B14", "binding signal": 1.73}
